Data: the supplement of paper PMC6555819

Key:
Test in all cases: PBM binding z-score (relative to random genomic background probes); higher = stronger binding; sequences stand for … in GC…GCGATTGACAGCGTAGAATGAAGG
[1] = system: RARb homodimer (NR concentration 270 nM)
How it was run: (§1)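 Scanned fluorescence from custom Agilent 4×180K protein-binding microarrays was regression-normalized. Binding z-scores use random background probes as reference. Ligand-free nuclear receptor dimers were incubated on the arrays for 1 h and detected with antibodies against each partner (one per run).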

[2] = system: RARg:RXRa (NR concentration 270 nM, RXRa partner concentration 90 nM)
How it was run: as §1

[3] = system: RARg homodimer (NR concentration 270 nM)
How it was run: as §1

[4] = system: RXRa DBDmut IVT, anti-RXR (DBD mutation: RXRa K156A/R161A, NR concentration 90 nM)
How it was run: as §1

[5] = system: RXRa homodimer (NR concentration 180 nM)
How it was run: as §1

[6] = system: THRa:RXRa (NR concentration 90 nM, RXRa partner concentration 90 nM)
How it was run: as §1

[7] = system: THRa homodimer (NR concentration 90 nM)
How it was run: as §1

[8] = system: VDR homodimer (NR concentration 270 nM)
How it was run: as §1

Sequence	PBM binding z-score [1]	PBM binding z-score [2]	PBM binding z-score [3]	PBM binding z-score [4]	PBM binding z-score [5]	PBM binding z-score [6]	PBM binding z-score [7]	PBM binding z-score [8]
TCTATTAGTTGAAGGGCAACTGACGAGTCCGTTT	1.26	0.617	0.548	1.49	0.829	0.242	-0.0338	1.4
CCTATTAGTTGACCATAAGGGCGACCGAAGCTCG	1.12	0.591	0.438	0.516	0.491	0.798	0.626	0.694
CCTTACGGGTCACTGAAAGGTTATAGCATTTGGA	4.08	6.85	4.86	1.54	5.63	3.44	0.371	1.14
CCTTGGAGGACAACAGGAGGTCAGAGCTGCCAGA	3.58	3.49	3.03	0.451	2.08	2.88	1.13	1.24
ACAGACAGGTGAGAGAAGGTAACTCAGCTGGACG	0.122	0.137	0.491	-0.484	0.333	1.69	-0.219	-0.636
CATAGCAGGCCAGGGTCACTCAAGCATTTCGCTT	3.09	3.13	2.89	0.718	3.61	3.07	1.43	1.81
ATATGTAGGTTACATCCGGGCCATTCAGGCTATG	0.788	1.35	0.995	0.497	0.936	2.04	0.851	0.406
CGTCCAAGGTCATAGGATGTCAGTGAAGACAGAT	4.04	5.95	6.37	3.93	6.11	4.28	2.46	3.2
TCTAGTTGGTCAAAGGTCGCACACTCGAAATGCG	3.14	4.78	2.91	1.27	5.6	2.48	0.836	1.26
CCTTCCGGGTCACGAGGTTATAGCACGACGAGCG	4.02	6.06	5.4	1.68	7.05	4.22	2.95	2.57
TCGAGTAGGTTACCAATGGGGCCTTCAGCTTTCT	0.0421	0.0942	-0.234	0.173	0.293	-0.167	-0.919	-0.944
ACTATTAGTGGACTTAGGGCAACCGATACGACGC	0.427	0.269	0.779	0.397	0.286	1.17	0.136	0.0269
CCGACTGGGGCATAAGGTTACCACAAGCCAGCCC	1.92	1.8	1.2	-0.196	1.32	2.04	1.37	0.195
CAAACTAGGTCACGGTCAAAGTCGGTTTGTGCCA	4.62	4.99	5.89	2.12	3.82	3.94	2.34	1.7
CGTCCAAGGTCAGCAGATCAGTGAAAGCGACGTG	3.69	4.89	5.8	2.42	3.8	3.42	2.11	0.793
ACAGACAGGTAATGAAGGTAACTCAGGCTATCAT	0.185	0.351	0.385	-0.156	0.59	1.14	0.263	-0.0776
CATACAGGGTCAGCCAGGCCAGAGTAGGGACGGC	3.14	4.58	4.31	1.4	4.58	3.36	1.19	1.78
CTAGAAAGGTCGGTTGAGGTGAGTATACGGATAA	2.53	2.76	2.97	1.01	2.5	4.81	1.71	1.05
ATATGTAGGTTACATCCGGGTTATTCAGGCTATG	1.32	1.65	1.4	1.14	1.84	2.18	1.08	0.79

Sequence	PBM binding z-score [1]	PBM binding z-score [2]	PBM binding z-score [3]	PBM binding z-score [4]	PBM binding z-score [5]	PBM binding z-score [6]	PBM binding z-score [7]	PBM binding z-score [8]
CGAACTAGGTCAGAACACGACAGTGAAGGATGAT	1.84	2.55	3.06	0.593	1.39	1.31	0.186	-0.122
TCGAGTAGGTTACCAACGGGGCATTCAGCTTTCT	0.583	1.52	0.504	0.191	0.733	0.042	-0.794	-0.578
AGAACGAGGGCACGCTGAGTTGATCGCAGAGTAG	1.14	2.19	2.41	1.74	1.27	1.85	-0.239	1.73
AGAACGAGGGCAATGATTTGATAGCACGGGTGGC	0.954	0.982	1.4	1.64	0.834	0.95	0.00137	0.721
AGTCAAAGTTCGCTAGGTAACGTAAGATTCAGCT	0.79	1.41	1.49	1.92	0.868	0.668	-0.0669	0.872
ACAGACAGGTGAGTGAAGGTTACTCAGCTGGACG	0.978	0.724	0.906	-0.643	0.869	1.68	-0.671	-0.214
CCTATTACTTGACCATAAGGGCAACCGAAGCTCG	1.99	0.821	1.15	0.77	0.915	1.84	1.86	1.23
TCTTCTAGATCAAGCAGGTTAAGAAAGCCTGAGT	0.111	0.248	-0.0717	0.841	0.526	0.295	-0.392	0.0619
CGTACTGGGCCAAGGTCATTGATCAGTCAAAGCA	3.36	3.89	3.26	1.57	3.05	3.42	2.56	3.55
ATATGTAGGTTAGCTGGGGTCACTCAGACTAGGC	4.11	4.29	3.51	1.52	5.23	5.18	3.2	2.95
CCTTACGGGTCACTCCTGGTTATAGCATCGGAGT	2.89	4.05	4	1.26	3.9	2.86	-0.0278	1.19
TCTAATTGGTCAAAGGTCACACACTCGAAATGCG	4.96	7.28	6.41	2.51	8.16	4.13	2.44	3.16
ACTAGCAGGCCAGGGGTCACTCAAGATTAGTCCG	4.12	5.09	4.23	1.31	6.16	3.5	1.05	2.8
TAGCCTAGGTCATGCGTGCCAGTATAGTGTCGGC	3.14	3.78	3.75	0.805	2.85	2.96	1.22	0.552
ATATGTAGGTTAAGGGTCATACAGGTTGGTTCGC	4.12	5.01	3.57	2.4	6.23	3.48	1.48	4.2
TTAATGAGGTTAAAGATCAGGGAACGTGGCGTCG	0.917	2.56	1.52	1.68	4.02	2.89	0.742	1.14
AATCAAAGTTCACTAGGTAACGTAAGATTCAGCT	3.41	4.44	4.91	4.32	3.38	2.02	0.0511	3.46
AAACCAAGGTGATCGTGAGGTCGTTGATACTAAC	1.41	2.02	0.373	0.896	1.55	3.5	2.46	2.81
GCGACTGGCGCATCAGCAGGTTACCATAACTTAA	-0.252	-0.477	-0.547	-0.402	-0.293	-0.328	-0.551	-0.6

Sequence	PBM binding z-score [1]	PBM binding z-score [2]	PBM binding z-score [3]	PBM binding z-score [4]	PBM binding z-score [5]	PBM binding z-score [6]	PBM binding z-score [7]	PBM binding z-score [8]
TCGAGAAGGTTAGTCGGGGCATTCAGCCAACATA	0.99	0.634	0.546	0.877	0.644	1.79	0.0413	1.2
ATATGTAGGTTAACGGTCATTCAGGTTGGTTCGC	2.72	2.13	2	1.34	1.88	1.62	0.747	1.84
TCTCGCAGGACACGAAAGGTCAGAGCTCGACATC	4.29	4.42	4.47	1.05	4.07	3.42	0.878	0.759
TTATATAGGTAATACAGGTGAAAGTCGGCATCTA	0.731	0.618	0.933	0.117	1.11	1.06	0.46	0.401
CGAACTAGGTCAAGAGGTCAAAGTCCGCTTCCCG	5.66	8.2	7.63	2.69	8.43	4.34	2.51	3.88
CCAGTCAGGTGAGAAGGTAACTCAGCCTCGATTA	0.469	0.276	0.321	-0.0426	0.153	1.11	0.512	-0.271
CCGACTGGGGCAGAAAGGTCACCATACCATCCGG	5.15	5.42	5.69	-0.33	5.7	3.2	1.38	1.86
CGTCCAAGGTCAGCAGGTCAGTTAAAGCGACGTG	5.1	6.48	7.2	2.34	5.18	4.27	2.96	1.71
TCTAGATGGTCAAAGGTCACACACTCGAAATGCG	4.98	7.31	5.87	1.9	8.64	3.96	1.9	2.51
CATACAGGGTCAGCTCGGCCAGAGTAGGGACGGC	3.1	4.38	4.49	1.2	3.95	3.01	0.883	0.595
CGAACTAGGTCATTGACATGACAGTGAATAGTAA	2.55	3.68	4.2	2.17	2.84	2.68	0.792	1.36
AGAACGGGGGCACGCTGAGTTGATAGCAGAGTAG	1.94	3.62	3.2	2.78	2.94	2.9	0.833	3.45
TCGAGTAGGTTACCAATGGGGCATTCAGCTTTCT	0.636	1.2	0.445	0.401	0.5	0.261	-0.612	-0.59
TTTATTAGTTGATTAGGGCAACCGAAACAGCGGA	0.918	0.811	0.769	0.442	0.586	0.999	0.89	0.951
AGATTGAGGTTATTAAGATCAGGGAATTGCGGTC	1.06	1.07	0.837	1.55	1.44	2.37	0.869	1.49
CGTCCAAGGTCAGTGCTAGGTCAGTGAAAGCATT	4.72	6.51	6.07	2.72	4.15	3.98	2.41	2
CGAACTAGATCATCCAGGACAGTGAATACATTGA	0.254	0.0804	0.347	0.701	-0.151	1.13	1.14	0.494
CCCGACAGGTGAAAGGTAACTCAGTCTGGTACGC	0.903	1.26	0.581	-0.307	2.02	1.09	0.506	-0.0778
TCATATAGGTAAAAGCTAGGTGAAAGTCCGATCT	0.265	0.433	0.218	1.44	0.939	1.3	0.0247	-0.0504
